The record followed here is PubChem BioAssay (EPA / NIEHS).

Calls of active or inactive are those of the source. How the source made its calls: active means hit-call score of the fitted dose curve at least 0.9, where 1 is the maximum; inactive means score below 0.9.

Read-out in experiment [1]: Urokinase-type plasminogen activator receptor (uPAR), PLAUR (gene 5329)
Put plainly: BSK_BE3C_uPAR: BioMAP Diversity Plus: BE3C Assay for Urokinase-type plasminogen activator receptor (uPAR) Biomarker Activity (AID 2283039).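 On outcome: uPAR protein level measured by ELISA on the cells; cells exposed to compound for one day before measurement.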 As to conditions: primary human bronchial epithelial cells; actives raise or lower the signal. An outline of the steps:
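ELISA readout of uPAR on human lung primary bronchial epithelial cells, 24 h post-dosing. Bidirectional curve fit relative to DMSO vehicle baseline; gain or loss of signal both scored.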

Read-out in experiment [2]: Interleukin-6 (IL6), IL6 (gene 3569)
The experiment is described as follows: BSK_CASM3C_IL6: BioMAP Diversity Plus: CASM3C Assay for Interleukin-6 (IL6) Biomarker Activity for (AID 2283040). To be noted: primary human coronary artery smooth muscle cells; actives raise or lower the signal.

Read-out in experiment [3]: Tissue plasminogen activator (tPA), PLAT (gene 5327)
The experiment is described as follows: BSK_BE3C_tPA: BioMAP Diversity Plus: BE3C Assay for Tissue plasminogen activator (tPA) Biomarker Activity (AID 2283041).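 Further: tPA level quantified by ELISA one day after compound addition.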 To be noted: primary human bronchial epithelial cells; actives raise or lower the signal. Summed up: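 ELISA read-out of tPA on human primary bronchial epithelial cells, 24 h post-dosing; bidirectional fit vs DMSO negative control/baseline.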

Read-out in experiment [4]: Interleukin-8 (IL8), CXCL8 (gene 3576)
Put plainly: BSK_CASM3C_IL8: BioMAP Diversity Plus: CASM3C Assay for Interleukin-8 (IL8) Biomarker Activity (AID 2283042).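 Further: IL-8 protein level quantified by ELISA.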 To be noted: primary human coronary artery smooth muscle cells; actives raise or lower the signal.

Read-out in experiment [5]: Human Leukocyte Antigen - DR isotype (HLADR), HLA-DRA (gene 3122)
Put plainly: BSK_CASM3C_HLADR: BioMAP Diversity Plus: CASM3C Assay for Human Leukocyte Antigen - DR isotype (HLADR) Biomarker Activity (AID 2283043).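 Further: cell-surface HLA-DR protein level quantified by ELISA.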 As to conditions: primary human coronary artery smooth muscle cells; actives raise or lower the signal.

Read-out in experiment [6]: Macrophage colony-stimulating factor (MCSF), CSF1 (gene 1435)
Put plainly: BSK_CASM3C_MCSF: BioMAP Diversity Plus: CASM3C Assay for Macrophage colony-stimulating factor (MCSF) Biomarker Activity (AID 2283044).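 Further: M-CSF protein amount quantified by ELISA after 24 h exposure.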 As to conditions: primary human coronary artery smooth muscle cells; actives raise or lower the signal.

Read-out in experiment [7]: Low-density lipoprotein receptor (LDLR), LDLR (gene 3949)
Put plainly: BSK_CASM3C_LDLR: BioMAP Diversity Plus: CASM3C Assay for Low-density lipoprotein receptor (LDLR) Biomarker Activity (AID 2283045).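 Further: LDLR protein level on the cell surface quantified by ELISA.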 To be noted: primary human coronary artery smooth muscle cells; actives raise or lower the signal.

Read-out in experiment [8]: Monocyte Chemoattractant Protein-1 (MCP1), CCL2 (gene 6347)
Put plainly: BSK_CASM3C_MCP1: BioMAP Diversity Plus: CASM3C Assay for Monocyte Chemoattractant Protein-1 (MCP1) Biomarker Activity (AID 2283046).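 Further: MCP-1 level quantified by ELISA 24 h after dosing.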 As to conditions: primary human coronary artery smooth muscle cells; actives raise or lower the signal.

Experiment [9] is described as follows: BSK_CASM3C_Proliferation: Cell Proliferation Assessment in the BioMAP Diversity Plus: CASM3C Assay (AID 2283047).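 Further: sulforhodamine B total protein stain as relative cell number at 560 nm; sub-confluent cells exposed 48 h before staining; fitted both ways against DMSO so gain or loss of cell number.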 To be noted: primary human coronary artery smooth muscle cells.
Read-out in experiment [10]: Monokine induced gamma interferon (MIG), CXCL9 (gene 4283)
Put plainly: BSK_CASM3C_MIG: BioMAP Diversity Plus: CASM3C Assay for Monokine induced gamma interferon (MIG) Biomarker Activity (AID 2283048).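 Further: MIG protein level measured by ELISA.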 To be noted: primary human coronary artery smooth muscle cells; actives raise or lower the signal.

Read-out in experiment [11]: serum amyloid A (SAA), SAA1 (gene 6288)
Put plainly: BSK_CASM3C_SAA: BioMAP Diversity Plus: CASM3C Assay for serum amyloid A (SAA) Biomarker Activity (AID 2283049).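 Further: SAA protein level quantified by ELISA.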 To be noted: primary human coronary artery smooth muscle cells; actives raise or lower the signal.

The nature of experiment [12]: BSK_CASM3C_SRB: Viability Assessment in the BioMAP Diversity Plus: CASM3C Assay (AID 2283050).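 Further: cells exposed to compound for 24 h.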 To be noted: primary human coronary artery smooth muscle cells.
Read-out in experiment [13]: Thrombomodulin, THBD (gene 7056)
The experiment is described as follows: BSK_CASM3C_Thrombomodulin: BioMAP Diversity Plus: CASM3C Assay for Thrombomodulin Biomarker Activity (AID 2283051).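 Further: thrombomodulin protein level measured by ELISA 24 h after dosing.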 As to conditions: primary human coronary artery smooth muscle cells; actives raise or lower the signal.

Read-out in experiment [14]: Tissue Factor, F3 (gene 2152)
Put plainly: BSK_CASM3C_TissueFactor: BioMAP Diversity Plus: CASM3C Assay for Tissue Factor Biomarker Activity (AID 2283052).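 Further: cell surface tissue factor protein level read by ELISA.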 To be noted: primary human coronary artery smooth muscle cells; actives raise or lower the signal.

Read-out in experiment [15]: Interferon-gamma inducible Protein 10 (IP10), CXCL10 (gene 3627)
Put plainly: BSK_hDFCGF_IP10: BioMAP Diversity Plus: hDFCGF Assay for Interferon-gamma inducible Protein 10 (IP10) Biomarker Activity (AID 2283053). As to conditions: primary human foreskin fibroblasts; actives raise or lower the signal. An outline of the steps: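 ELISA read-out of IP-10 (CXCL10) from primary human skin fibroblasts, 24 h after compound addition. Gain or loss of signal versus DMSO baseline, bidirectional curve fitting.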

Read-out in experiment [16]: Urokinase-type plasminogen activator receptor (uPAR), PLAUR (gene 5329)
Put plainly: BSK_CASM3C_uPAR: BioMAP Diversity Plus: CASM3C Assay for Urokinase-type plasminogen activator receptor (uPAR) Biomarker Activity (AID 2283054).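 Further: cell-surface uPAR protein level quantified by ELISA.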 As to conditions: primary human coronary artery smooth muscle cells; actives raise or lower the signal.

Read-out in experiment [17]: Vascular cell adhesion molecule 1 (VCAM1), VCAM1 (gene 7412)
The experiment is described as follows: BSK_CASM3C_VCAM1: BioMAP Diversity Plus: CASM3C Assay for Vascular cell adhesion molecule 1 (VCAM1) Biomarker Activity (AID 2283055).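 Further: VCAM-1 protein level quantified by ELISA on the cells.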 To be noted: primary human coronary artery smooth muscle cells; actives raise or lower the signal.

Read-out in experiment [18]: Epidermal growth factor receptor (EGFR), EGFR (gene 1956)
Put plainly: BSK_hDFCGF_EGFR: BioMAP Diversity Plus: hDFCGF Assay for Epidermal growth factor receptor (EGFR) Biomarker Activity (AID 2283057). As to conditions: primary human foreskin fibroblasts; actives raise or lower the signal. Summed up:
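ELISA readout of EGFR on human dermal fibroblasts (primary foreskin cells), 24 h post-dosing; bidirectional curve fit vs DMSO baseline, gain or loss of signal scored.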

Read-out in experiment [19]: Interleukin-8 (IL8), CXCL8 (gene 3576)
The experiment is described as follows: BSK_hDFCGF_IL8: BioMAP Diversity Plus: hDFCGF Assay for Interleukin-8 (IL8) Biomarker Activity (AID 2283058). To be noted: primary human foreskin fibroblasts; actives raise or lower the signal. Summed up:
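Primary human foreskin fibroblasts (hDFCGF system) dosed with chemical; IL-8 measured by ELISA 24 hours later. Bidirectional curve fitting relative to DMSO baseline; cytotoxicity tracked in parallel cultures by SRB total protein staining.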

Read-out in experiment [20]: Collagen III, COL3A1 (gene 1281)
Put plainly: BSK_hDFCGF_CollagenIII: BioMAP Diversity Plus: hDFCGF Assay for Collagen III Biomarker Activity (AID 2283056). To be noted: primary human foreskin fibroblasts; actives raise or lower the signal. Summed up:
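Human foreskin fibroblast primary cultures sampled 24 h after dosing; Collagen III quantified by ELISA. Signal fitted bidirectionally against DMSO baseline.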

`COc1cc(OC)nc(NC(=O)NS(=O)(=O)c2ncccc2OCC(F)(F)F)n1`: the result in experiment [1], in experiment [2], in experiment [3], in experiment [4], in experiment [5] and in experiment [6] was inactive. Also, the result in experiment [7], in experiment [8], in experiment [9], in experiment [10], in experiment [11] and in experiment [12] was inactive. In addition, the outcome in experiment [13], in experiment [14], in [15], in experiment [16], in [17] and in [18] was inactive. Also, the outcome in experiment [19] was inactive.
`CCOC(=O)C(C)OC(=O)c1cc(Oc2ccc(C(F)(F)F)cc2Cl)ccc1[N+](=O)[O-]` (stereo not drawn): the outcome in [1], in [2], in experiment [3], in experiment [4], in experiment [5] and in experiment [7] was inactive. In addition, the outcome in experiment [9], in experiment [10], in experiment [11], in [12], in experiment [13] and in [14] was inactive. The result in experiment [15], in experiment [16], in experiment [17], in experiment [18] and in experiment [19] was inactive. Besides, the values for the AC50 in [6] and in [8] were 0.989 µM (active) and 8.51 µM (active), respectively.
For the molecule `COC(=O)NC(=S)Nc1ccccc1NC(=S)NC(=O)OC`, in experiment [1], the AC50 was 1.46 µM (active). Also, the outcome in [2], in experiment [3], in experiment [4], in [5], in experiment [6] and in experiment [7] was inactive. Moreover, the outcome in experiment [8], in experiment [9], in [10], in experiment [11], in experiment [12] and in experiment [13] was inactive. Moreover, the outcome in [14], in experiment [15], in experiment [16], in experiment [17], in experiment [20] and in [18] was inactive. Besides, the result in experiment [19] was inactive.
With `Cc1cc(C)nc(Nc2ccccc2)n1`, the outcome in experiment [1], in experiment [2], in experiment [3], in experiment [4], in experiment [5] and in [6] was inactive. Moreover, the result in [7], in [8], in experiment [9], in [10], in experiment [11] and in [12] was inactive. For the same molecule, the result in experiment [13], in experiment [14], in experiment [15], in experiment [16], in [17] and in experiment [20] was inactive. Moreover, the result in [18] and in [19] was inactive.
Take `CCCCC(O)(Cn1cncn1)c1ccc(Cl)cc1Cl` (stereo not drawn): the result in experiment [1], in experiment [2], in [3], in experiment [4], in experiment [5] and in [6] was inactive. Also, the outcome in [7], in [8], in experiment [9], in [10], in [11] and in experiment [12] was inactive. The outcome in [13], in [14], in experiment [16], in [17], in experiment [18] and in experiment [19] was inactive. Moreover, the AC50 in [15] is 32.9 µM (active); in [20], 29.9 µM (active).
Consider `CCOc1nc(F)cc2nc(S(=O)(=O)Nc3c(Cl)cccc3Cl)nn12`, for which the outcome in [1], in [2], in [3], in experiment [4], in experiment [5] and in experiment [6] was inactive. The outcome in experiment [7], in experiment [8], in experiment [9], in experiment [10], in experiment [11] and in experiment [12] was inactive. Besides, the outcome in experiment [13], in [14], in experiment [15], in experiment [16], in experiment [17] and in experiment [20] was inactive. Moreover, the result in experiment [18] and in [19] was inactive.
`COC(=O)c1c(C(F)F)nc(C(F)(F)F)c(C2=NCCS2)c1CC(C)C`: the result in experiment [1], in [2], in [3], in experiment [4], in experiment [5] and in experiment [6] was inactive. Moreover, the outcome in experiment [7], in experiment [8], in experiment [9], in [10], in [11] and in experiment [12] was inactive. Also, the outcome in experiment [14], in [16], in [17], in experiment [20], in experiment [18] and in experiment [19] was inactive. Moreover, the AC50 in experiment [13] is 18 µM (active); in [15], 6.09 µM (active).

For orientation: AC50 means the midpoint of the concentration-response curve, whichever way the signal moves.
